In PubChem BioAssay (NCATS):
“And” between values parts separate entries of the source, which are not always exact repeats. Identical values can stand only once. Records with an inconclusive call do not appear. The source made the active and inactive calls. Unless noted, calls come from the whole dose curve; as a rule, active = well fitted curve in the direction sought with a large enough effect; inconclusive = small, poorly fitted or top-dose-only effect, or another doubt; inactive = no such curve, though single readings can be large; an effect the other way counts as inactive or inconclusive.

How the values were obtained:
[1] = qHTS assay for small molecule disruptors of the mitochondrial membrane potential - 1 hr assay (AID 651754; calls by dose curve; note: % is set by controls: 0 for no effect and ±100 for the full control effect; nearly all actives have a fitted effect of over 35% in size)
Method in brief: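 Mitochondrial potential in living HepG2 cells after 1 hr compound treatment at 37C was read with Mito-MPS dye added for a further 30 min. Red aggregate and green monomer fluorescence were measured; loss of potential leaves dye as cytoplasmic monomers.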

[2] = target: Tumor necrosis factor (Homo sapiens) (UniProt P01375); assay: qHTS assay to identify small molecules that stimulate Tumor Necrosis Factor-alpha (TNF-alpha) secretion (AID 651757; active = well fitted curve in the direction sought with a large enough effect in the signal ratio; the % refers to the signal ratio; note: 0% is about no effect)
Sequence of Tumor necrosis factor (Homo sapiens) (P01375 whole entry, looked up): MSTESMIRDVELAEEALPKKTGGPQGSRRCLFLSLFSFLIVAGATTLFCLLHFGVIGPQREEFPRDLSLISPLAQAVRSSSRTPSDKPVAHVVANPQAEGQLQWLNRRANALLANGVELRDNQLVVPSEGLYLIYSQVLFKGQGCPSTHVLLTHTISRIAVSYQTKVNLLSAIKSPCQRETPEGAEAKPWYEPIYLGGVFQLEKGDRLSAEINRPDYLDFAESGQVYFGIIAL
Method in brief: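 Secreted TNF-alpha quantified by TR-FRET sandwich of two labeled anti-TNF-alpha antibodies, incubated 3 hr at room temperature. Preceded by 17 hr, 37 C compound treatment of THP-1 cells at 3000 cells/well.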

[3] = qHTS assay for environmental chemicals that activate the Aryl hydrocarbon Receptor (AhR) signaling pathway (AID 651777); conditions: 1A2-DRE human hepatoma cells, luciferase, 24 h; activation: active compounds read high; note: % of control where 0% means no effect; nearly all actives have a fitted effect of over 15% in size
Method in brief: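 AhR activation is scored as a rise in luciferase from a stable DRE–CYP1A2 promoter construct in human hepatoma cells. Treatment lasts 24 hr at 37 C; detection uses One-Glo after 30 min at room temperature.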

[4] = target: Peroxisome proliferator-activated receptor alpha (Homo sapiens) (UniProt Q07869); assay: qHTS assay for small molecule agonists of the peroxisome proliferator-activated receptor alpha (PPARalpha) signaling pathway (AID 651778); conditions: PathHunter PPARalpha complementation, chemiluminescence, 6 h; active compounds read high; note: % of control where 0% means no effect
Sequence of Peroxisome proliferator-activated receptor alpha (Homo sapiens) (Q07869 whole entry, looked up): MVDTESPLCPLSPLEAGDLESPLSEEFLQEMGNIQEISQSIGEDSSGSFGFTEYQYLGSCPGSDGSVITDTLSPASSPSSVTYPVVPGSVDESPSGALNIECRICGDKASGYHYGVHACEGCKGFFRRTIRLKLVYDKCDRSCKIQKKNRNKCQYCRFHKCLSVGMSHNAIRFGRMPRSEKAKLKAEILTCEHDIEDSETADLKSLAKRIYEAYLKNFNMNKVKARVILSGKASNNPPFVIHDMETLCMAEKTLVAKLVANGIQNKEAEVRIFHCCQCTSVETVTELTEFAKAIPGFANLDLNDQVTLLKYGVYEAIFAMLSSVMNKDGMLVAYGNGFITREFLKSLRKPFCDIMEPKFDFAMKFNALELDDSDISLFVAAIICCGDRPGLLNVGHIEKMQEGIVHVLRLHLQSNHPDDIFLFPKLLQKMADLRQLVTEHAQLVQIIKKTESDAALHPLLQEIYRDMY
Method in brief: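 Chemiluminescence from complemented enzyme reported PPARalpha activation in cells after 6 hr of compound treatment at 37 C. The detection reagent was incubated for 60 min at room temperature, and compounds were scored as agonists.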

[5] = target: Nuclear receptor ROR-gamma (Homo sapiens) (UniProt P51449); assay: qHTS assay for small molecule antagonists of the retinoid-related orphan receptor gamma (ROR-gamma) signaling pathway (AID 651802); note: nearly all actives have a fitted effect of over 60% in size; note: potency is the fitted concentration of half-maximal effect
Sequence of Nuclear receptor ROR-gamma (Homo sapiens) (P51449 whole entry, looked up): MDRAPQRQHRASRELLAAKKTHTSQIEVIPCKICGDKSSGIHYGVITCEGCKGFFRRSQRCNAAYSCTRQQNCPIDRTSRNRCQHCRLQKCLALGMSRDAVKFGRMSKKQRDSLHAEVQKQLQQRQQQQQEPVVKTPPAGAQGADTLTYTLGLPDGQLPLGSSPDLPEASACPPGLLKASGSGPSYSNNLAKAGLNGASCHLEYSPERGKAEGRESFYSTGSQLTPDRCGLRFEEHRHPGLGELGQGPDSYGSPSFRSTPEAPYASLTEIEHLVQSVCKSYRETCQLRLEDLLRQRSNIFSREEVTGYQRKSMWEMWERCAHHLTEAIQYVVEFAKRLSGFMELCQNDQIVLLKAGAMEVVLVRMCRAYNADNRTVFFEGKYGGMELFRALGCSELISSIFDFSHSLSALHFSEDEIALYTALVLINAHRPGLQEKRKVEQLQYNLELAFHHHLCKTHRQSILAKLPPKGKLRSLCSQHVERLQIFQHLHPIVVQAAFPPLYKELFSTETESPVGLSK
Method in brief: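 Luminescence (One-Glo, 30 min RT) measured 16 h after compound addition and doxycycline induction at 37C. Reporter: RORE-luciferase under TET-inducible ROR-gamma in CHO cells.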

[6] = qHTS assay for small molecule agonists of the antioxidant response element (ARE) signaling pathway measured by Nrf2-dependant transcriptional activity (AID 720636; active = well fitted curve in the direction sought with a large enough effect in the repeat runs; an effect the other way counts as inactive or inconclusive;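 note: HepG2 cells with an ARE-driven luciferase reporter; % of control where 0% means no effect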)
Method in brief: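 First, ARE-luc HepG2 cells attached for 6 hr at 37 C in 1% dialyzed FBS medium. Next, compound or DMSO was added and incubated 16 hr. Finally, ONE-Glo reagent was added and luminescence measured after 30 min.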

[7] = qHTS assay for small molecule agonists of the antioxidant response element (ARE) signaling pathway measured by Nrf2-dependant transcriptional activity - cell viability counter screen (AID 720653; active = well fitted curve in the direction sought with a large enough effect in the repeat runs; an effect the other way counts as inactive or inconclusive; note: % is set by controls: 0 for no effect and ±100 for the full control effect); conditions: ARE-bla HepG2 viability, CellTiter-Glo ATP luminescence, 16 h; active compounds read low
Method in brief: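 Cytotoxicity counter screen: intracellular ATP quantified by CellTiter-Glo luminescence in the same ARE-bla HepG2 plates, after 16 h compound exposure and a 2 h beta-lactamase substrate step.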

[8] = qHTS assay for cell viability of HEK293 cells (AID 743288); conditions: ATP luminescence (CellTiter-Glo), 18 h, active compounds read low; note: % is set by controls: 0 for no effect and ±100 for the full control effect; nearly all actives have a fitted effect of over 50% in size
Method in brief: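 HEK293, 18 h, 37 C, ATP luminescence. Cells at 2,000/well were allowed at least 5 h to settle before dosing; CellTiter-Glo developed 30 min at RT.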

[9] = qHTS assay for cell viability of the p53RE-bla HCT-116 cell line (AID 743292); note: % is set by controls: 0 for no effect and ±100 for the full control effect; nearly all actives have a fitted effect of over 55% in size
Method in brief: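 Quantitative high-throughput format: compounds in DMSO were pinned onto p53RE-bla HCT-116 cells (4,000/well) and incubated 16 h at 37 C. Total intracellular ATP, read by CellTiter-Glo luminescence, reflects viable cell number.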

[10] = target: Nuclear receptor subfamily 1 group I member 2 (Rattus norvegicus) (UniProt Q9R1A7); assay: qHTS assay for small molecule activators of the rat pregnane X receptor (rPXR) signaling pathway (AID 651751; call rule not given here; note: 0% is about no effect); conditions: rPXR reporter cells, luciferase (One-Glo), 24 h
Sequence of Nuclear receptor subfamily 1 group I member 2 (Rattus norvegicus) (Q9R1A7 whole entry, looked up): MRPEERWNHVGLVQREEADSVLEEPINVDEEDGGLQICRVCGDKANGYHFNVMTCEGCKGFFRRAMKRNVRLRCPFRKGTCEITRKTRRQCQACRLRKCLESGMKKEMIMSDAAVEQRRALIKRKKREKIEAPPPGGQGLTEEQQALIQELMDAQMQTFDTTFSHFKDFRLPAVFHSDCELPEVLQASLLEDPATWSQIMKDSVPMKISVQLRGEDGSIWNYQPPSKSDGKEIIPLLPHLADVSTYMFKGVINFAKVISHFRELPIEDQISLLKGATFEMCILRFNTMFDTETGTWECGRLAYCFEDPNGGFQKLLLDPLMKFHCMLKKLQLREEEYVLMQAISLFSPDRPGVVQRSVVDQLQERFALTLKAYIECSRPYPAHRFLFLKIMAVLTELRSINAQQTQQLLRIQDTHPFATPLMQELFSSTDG

[11] = qHTS assay for small molecule activators of the human pregnane X receptor (PXR) signaling pathway (AID 720659; call rule not given here; note: 0% is about no effect)
[12] = qHTS assay for small molecule antagonists of the retinoid-related orphan receptor gamma (ROR-gamma) signaling pathway - cell viability counter screen (AID 720652; active = well fitted curve in the direction sought with a large enough effect in the repeat runs; an effect the other way counts as inactive or inconclusive;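 note: compound exposure lasted 16 hr before ATP read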; note: potency is the fitted concentration of half-maximal effect)
Method in brief: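 Cytotoxicity counter screen: intracellular ATP (CellTiter-Glo luminescence) measured in the doxycycline-induced CHO RORE-luciferase reporter line after 16 hr compound exposure at 37 C, 5% CO2.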

[13] = qHTS assay for small molecule disruptors of the mitochondrial membrane potential - 5 hr assay (AID 651755; calls by dose curve; note: % is set by controls: 0 for no effect and ±100 for the full control effect; nearly all actives have a fitted effect of over 40% in size)
Method in brief: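 Membrane-potential dye readout: red aggregate (540 ex/590 em) versus green monomer (490 ex/535 em) fluorescence after 30 min dye loading, following 5 hr compound exposure at 37C of overnight-plated HepG2 cells.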

[14] = qHTS assay to identify small molecules that stimulate interleukin-8 (IL-8) secretion (AID 651758; active = well fitted activation curve with a large enough effect in the signal ratio; the % refers to the signal ratio; note: 0% is about no effect)
Method in brief: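 Secreted IL-8 measured homogeneously by TR-FRET (two labelled anti-IL-8 antibodies, 1-3 h at room temperature) after a 16 h, 37 C compound treatment of THP-1 cells at 2000 cells/well.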

CCCC(Cl)CCCC(Cl)CCC(Cl)CCC(Cl)CCC(Cl)CCCC(Cl)CCC (stereo not drawn)
inactive: Potency [1] | Potency [2] | activation [3] -0.261% | max response [4] -3.72% | Potency [5] | outcome [6] | max response [7] -6.05% | max response [8] 8.25% | Potency [9] | max response [10] 2.04% | outcome [11]

O=C(O)c1cccc([N+](=O)[O-])c1
inactive: Potency [1] | Potency [2] | activation [3] 0.347% and -2.14% | max response [4] -2.18% and -2.21% | Potency [5] | outcome [6] | Potency [12] | max response [7] 20.3% and -7.83% | max response [8] 4.89% and -8.68% | Potency [9] | max response [10] -0.759% and -3.01% | outcome [11]

O=Cc1ccc(CO)o1
inactive: Potency [13] | Potency [2] | Potency [14] | activation [3] -1.71% | Potency [5] | outcome [6] | Potency [12] | max response [7] -0.711% | max response [8] 6.14% | Potency [9] | max response [10] 1.25% | outcome [11]

Cc1cccc(C)c1
inactive: Potency [13] | Potency [2] | Potency [14] | activation [3] 0.25% | max response [4] 1.06% | outcome [6] | Potency [12] | max response [7] 7.38% | max response [8] 7.2% | Potency [9] | max response [10] -3.48% | outcome [11]

C=Cc1ccccc1C=C
inactive: Potency [13] | Potency [2] | Potency [14] | activation [3] -0.496% | max response [4] -1.6% | Potency [5] | outcome [6] | Potency [12] | max response [7] 4.89% | max response [8] 3.31% | Potency [9] | max response [10] 5.55% | outcome [11]

Cc1ccc(C(=O)O)cc1
inactive: Potency [1] | activation [3] -0.0785% | max response [4] 2.54% | Potency [5] | outcome [6] | Potency [12] | max response [7] 8.21% | max response [8] -10.4% | Potency [9] | max response [10] 3.84% | outcome [11]

CSc1ccc(C=O)cc1
inactive: Potency [1] | activation [3] 0.018% | max response [4] -3.7% | Potency [5] | outcome [6] | Potency [12] | max response [7] -8.76% | max response [8] 8.71% | Potency [9] | max response [10] 9.01% | outcome [11]

CC(C)N(C)C
inactive: Potency [1] | Potency [14] | activation [3] -0.41% | max response [4] -5.48% | Potency [5] | outcome [6] | Potency [12] | max response [7] 2.26% | Potency [9] | max response [10] -2.95% | outcome [11]

CCOCCO
inactive: Potency [1] | Potency [2] | activation [3] -0.327% | max response [4] -5.75% | Potency [5] | outcome [6] | max response [7] 10.2% | max response [8] -0.409% | Potency [9] | max response [10] -4.11% | outcome [11]

CCCCCCC(=O)O
inactive: Potency [1] | Potency [2] | activation [3] 0.903% | max response [4] 14.5% | Potency [5] | outcome [6] | Potency [12] | max response [7] -2.08% | max response [8] -7.36% | Potency [9] | max response [10] -2.97% | outcome [11]

Nc1cc(S(=O)(=O)O)ccc1O
inactive: Potency [13] | Potency [2] | Potency [14] | activation [3] -0.613% | max response [4] -7.35% | Potency [5] | outcome [6] | max response [7] 3.72% | max response [8] -1.98% | Potency [9] | max response [10] 3.88% | outcome [11]

Cc1ccc(CO)cc1
inactive: Potency [13] | Potency [2] | Potency [14] | activation [3] -1.15% | max response [4] 4.64% | Potency [5] | outcome [6] | Potency [12] | max response [7] -0.358% | max response [8] 9.52% | Potency [9] | max response [10] 4.72% | outcome [11]

CCCCC/C=C/C=C/C=O
active: Potency [5] 33.5 µM | Potency [12] 23.7 µM
inactive: Potency [13] | Potency [2] | activation [3] 0.997% and -0.836% | max response [4] -2.99% and -1.24% | outcome [6] | max response [7] -0.854% and -5.85% | max response [8] -1.02% | Potency [9] | max response [10] 5.82% and -4.16% | outcome [11]

O=Cc1ccccc1Cl
inactive: Potency [1] | Potency [2] | activation [3] -0.0176% | max response [4] -3.69% | Potency [5] | outcome [6] | Potency [12] | max response [7] -4.5% | max response [8] -11.9% | Potency [9] | max response [10] -0.844% | outcome [11]

c1ccc2n[nH]nc2c1
inactive: Potency [1] | Potency [2] | activation [3] 0.556% | max response [4] -6.33% | Potency [5] | outcome [6] | Potency [12] | max response [7] 3.37% | max response [8] -14.1% | Potency [9] | max response [10] -4.36% | outcome [11]

CC(=O)c1ccccn1
inactive: Potency [2] | Potency [14] | activation [3] -0.723% | max response [4] 0.325% | Potency [5] | outcome [6] | Potency [12] | max response [7] 5.72% | max response [8] -9.54% | Potency [9] | max response [10] 2.33% | outcome [11]

CNc1ccc([N+](=O)[O-])cc1
inactive: Potency [13] | Potency [2] | activation [3] 1.91% | Potency [5] | outcome [6] | max response [7] 5.65% | max response [8] 0.311% | Potency [9] | max response [10] 8.26% | outcome [11]

O=C1OC(=O)c2c(Cl)c(Cl)c(Cl)c(Cl)c21
inactive: Potency [13] | Potency [2] | activation [3] 0.646% and 1.03% | max response [4] 0.893% and -0.287% | Potency [5] | outcome [6] | Potency [12] | max response [7] 1.45% and 13.5% | max response [8] 5.35% and -3.52% | Potency [9] | max response [10] 0.139% and -2.42% | outcome [11]

O=[N+]([O-])c1cc(C(F)(F)F)ccc1Cl
inactive: Potency [13] | Potency [2] | activation [3] 1.14% | max response [4] 0.399% | Potency [5] | outcome [6] | Potency [12] | max response [7] -6.2% | max response [8] -0.584% | Potency [9] | max response [10] 0.829% | outcome [11]
